Data on 40 compounds can be found in PubChem BioAssay.

Each structure is given as a SMILES string. Activity calls are given as the source filed them. The rule behind the calls is not given here.

In this assay the target is Pantothenate synthetase (Mycobacterium tuberculosis (strain ATCC 25618 / H37Rv)) (UniProt P9WIL5). Briefly: Coupled enzyme confirmation of inhibitors against recombinant Mtb PanC (AID 375).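 Note: 0% = full reaction with vehicle and 100% = no enzyme background.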 The settings on record: coupled enzyme assay; at 10 µM, hits give high values.
Sequence of Pantothenate synthetase (Mycobacterium tuberculosis (strain ATCC 25618 / H37Rv)) (P9WIL5 whole entry, looked up): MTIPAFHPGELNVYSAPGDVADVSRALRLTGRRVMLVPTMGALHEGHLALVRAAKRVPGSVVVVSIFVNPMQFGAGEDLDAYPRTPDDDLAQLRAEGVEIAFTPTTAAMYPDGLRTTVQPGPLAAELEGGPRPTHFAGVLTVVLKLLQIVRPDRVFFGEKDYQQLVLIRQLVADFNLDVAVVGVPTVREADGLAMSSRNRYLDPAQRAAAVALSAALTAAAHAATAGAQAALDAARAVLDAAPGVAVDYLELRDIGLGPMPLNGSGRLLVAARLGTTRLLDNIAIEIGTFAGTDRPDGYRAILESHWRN
Consider `COC(=O)CSC1=C(C#N)C(c2ccccc2)CC(=O)N1` (stereo not given), for which the inhibition was 0% (inactive).

In the case of `CC(Sc1nc(-c2ccccc2)cc(C(F)(F)F)n1)C(=O)N1CCCC1` (stereo not given), the inhibition was 1% (inactive).

As for `COc1ccccc1OCCCn1c(=O)oc2ccccc21`, the inhibition was 0% (inactive).

In the case of `CCCCSc1nc(CCC)cc(=O)[nH]1`, the inhibition was 0% (inactive).

`N#Cc1nc(-c2ccco2)oc1NCCc1ccccc1`: the inhibition was 0% (inactive).

Consider `CCN1CCN(c2cc3c(cc2F)c(=O)c(C(=O)O)cn3C2CC2)CC1`, for which the inhibition was 0% (inactive).

For the compound `CC(Sc1nc(-c2ccccc2)cc(C(F)(F)F)n1)C(=O)N1CCC(C(N)=O)CC1` (stereo not given), the inhibition is 0% (inactive).

For the compound `CCC(C)c1ccc(NC(=O)C2CC2)cc1` (stereo not given), the inhibition was 0% (inactive).

Consider `Cc1ccc(Cn2nnc3c(=O)[nH]c(C4CCN(S(=O)(=O)c5ccc(F)cc5)CC4)nc32)cc1`, for which the inhibition is 3% (inactive).

Consider `CN(Cc1nc(-c2ccncc2)no1)S(=O)(=O)c1ccc(Br)cc1`, for which the inhibition is 2% (inactive).

`COCc1ccccc1Cn1cnc2c1c(=O)n(C)c(=O)n2C`: the inhibition is 3% (inactive).

For `COc1cccc(/C=N/n2c(C)nc3ccccc32)c1OC`, the inhibition is 0% (inactive).

For the compound `CC(C)(C)c1cc(CCC(=O)N2CCNCC2)c(C(C)(C)C)cc1O`, the inhibition is 0% (inactive).

As to `CC1Cc2nc(SCC(=O)Nc3ccc(F)cc3F)n(C)c(=O)c2S1` (stereo not given), the inhibition is 0% (inactive).

`Cc1cc(C)nc(SCc2nnc(SCc3ccccc3Cl)o2)n1`: the inhibition was 0% (inactive).

Turning to `c1ccc(CCc2nn3c(Cn4cnc5ccccc54)nnc3s2)cc1`, the inhibition is 5% (inactive).

Take `O=C(c1ccc(-c2ccccc2)cc1)N1CCN(c2ncccn2)CC1`: the inhibition is 8% (inactive).

In the case of `Cn1c(=O)cc(NCCc2ccccc2)[nH]c1=O`, the inhibition was 0% (inactive).

With `COc1ccccc1NC(=O)NCc1ccc2c(c1)OCO2`, the inhibition is 1% (inactive).

With `C=CCn1c(N)c(C(=O)OC(C)(C)C)c2nc3ccccc3nc21`, the inhibition is 1% (inactive).

Take `O=C(Nc1nccs1)c1ccc(Cl)c(S(=O)(=O)N2CCCCC2)c1`: the inhibition is 0% (inactive).

Take `Cc1ccc(-n2ncc3c(N4CCCC(C)C4)ncnc32)c(C)c1` (stereo not given): the inhibition is 5% (inactive).

Regarding `COc1cccc(Oc2cn[nH]c2-c2ccc(O)cc2O)c1`, the inhibition is 0% (inactive).

Take `Cc1cc(C)cc(OCCCC(=O)O)c1`: the inhibition is 4% (inactive).

On to `CCn1c(=S)ccc2ccc(OC)cc21`, for which the inhibition was 0% (inactive).

Take `c1ccc(-c2nnc(-c3ccco3)n2-c2ccccc2)cc1`: the inhibition is 0% (inactive).

As for `CCSc1nnc2c(n1)OC=Nc1ccc(Br)cc1-2`, the inhibition is 2% (inactive).

On to `COc1cc(S(=O)(=O)N(C)C)ccc1F`, for which the inhibition is 1% (inactive).

Regarding `CCOC(=O)C1C(=O)N(C(=O)c2ccc(OC)cc2)CC1c1ccccc1` (stereo not given), the inhibition was 0% (inactive).

As for `O=C(O)C1CC=CCC1C(=O)Nc1cccc(C(=O)N2CCCCC2)c1` (stereo not given), the inhibition was 0% (inactive).

Take `COc1ccccc1NC(=O)Cc1noc(CSc2cc(C)c3ccccc3n2)n1`: the inhibition is 0% (inactive).

As for `Nc1nc(-c2ccccc2)cc(C(F)(F)F)n1`, the inhibition is 5% (inactive).

As to `O=C(NCCN1CCCCCC1)c1ccc(N2CCCC2=O)cc1`, the inhibition is 1% (inactive).

For the compound `CC1(C)CC(=O)c2cc(OCC(=O)NCCCN3CCN(c4ccccc4F)CC3)ccc2O1`, the inhibition was 0% (inactive).

For `O=[n+]1cc(-c2ccc(F)cc2)n([O-])c2c1CCC2`, the inhibition was 0% (inactive).

On to `CS(=O)(=O)Nc1ccccc1C(=O)O`, for which the inhibition is 0% (inactive).

On to `Cc1cc(C)n2c(SCCN3C(=O)c4ccccc4C3=O)nnc2n1`, for which the inhibition was 0% (inactive).

For `COc1ccc(CC(=O)OCn2nnc3ccccc3c2=O)cc1`, the inhibition was 4% (inactive).

`COC(=O)c1nnn(-c2ccccc2)c1N`: the inhibition is 4% (inactive).

As for `COc1ccc(C)cc1NC(=O)CCC(=O)Nc1ccc2nc(N3CCN(C)CC3)cc(C)c2c1`, the inhibition was 0% (inactive).
